# Laboratory results as given in PubChem BioAssay (NCATS).
# Where “and” joins values, the source holds several entries; their conditions need not be identical. Equal values may be shown once. Inconclusive results are not listed. A call without a number means that no potency is given here. A number with no mark means an inactive call. Calls of active or inactive are those of the source. Unless noted, calls come from the whole dose curve; as a rule, active = well fitted curve in the direction sought with a large enough effect; inconclusive = small, poorly fitted or top-dose-only effect, or another doubt; inactive = no such curve, though single readings can be large; an effect the other way counts as inactive or inconclusive.
# Tests used:
# [1] = target: Cytochrome P450 2C9 (Homo sapiens) (UniProt P11712); test: qHTS Assay for Inhibitors and Substrates of Cytochrome P450 2C9 (AID 883); note: nearly all actives have a fitted effect of over 60% in size
# Outline: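 Turnover of Luciferin-H (100uM, KM) by 10nM human CYP2C9 was measured over 60 min at 37C with NADPH regeneration; inhibitors and some substrates reduce luminescence. Data normalized to sulphaphenazole 57uM.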
# [2] = target: Cytochrome P450 3A4 (Homo sapiens) (UniProt P08684); test: qHTS Assay for Inhibitors and Substrates of Cytochrome P450 3A4 (AID 884); note: series mostly up to about 57 µM; nearly all actives have a fitted effect of over 50% in size
# Outline: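 Luminescent readout of luciferin produced by CYP3A4 (20 nM) dealkylation of Luciferin-PPXE, 25 uM (its KM). NADPH-driven reaction ran 60 min at RT after 10 min compound preincubation; data scaled to 57 uM ketoconazole as 100% inhibition.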
# [3] = target: Cytochrome P450 2D6 (Homo sapiens) (UniProt P10635); test: qHTS Assay for Inhibitors and Substrates of Cytochrome P450 2D6 (AID 891);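 note: luciferin methyl ether substrate demethylated by CYP2D6 with NADPH regeneration; nearly all actives have a fitted effect of over 60% in size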
# Outline: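 Luminescent read-out of luciferin formed by 5 nM human CYP2D6 demethylating 30 uM Luciferin-ME EGE (Km level) over 60 min at room temperature after NADPH regeneration addition. Data normalized to full inhibition by 1.43 uM quinidine.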
# [4] = target: Cytochrome P450 2C19 (Homo sapiens) (UniProt P33261); test: qHTS Assay for Inhibitors and Substrates of Cytochrome P450 2C19 (AID 899); note: nearly all actives have a fitted effect of over 60% in size
# Outline: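 Reactions contain 5nM enzyme, 10uM Luciferin-H EGE (KM) and 50mM KPO4; compound preincubates 10 min at 37C, NADPH regeneration starts turnover for 60 min. Luminescence after detection reagent gives activity.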
# [5] = qHTS for Inhibitors of Plasmodium falciparum (DD2) proliferation (AID 504314);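 note: parasite DNA measured by SYBR Green fluorescence after red cell lysis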
# Outline: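 SYBR Green DNA-fluorescence growth assay: infected RBCs at 0.3% parasitemia, 2.5% hematocrit, 72 h compound exposure, 37C, 5% CO2; overnight lysis with dye at RT; normalized to 0.29 uM artemisinin and vehicle.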
# [6] = qHTS for Inhibitors of Plasmodium falciparum (GB4) proliferation (AID 504315); note: nearly all actives have a fitted effect of over 50% in size
# Outline: (§1)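 Parasite growth measured as SYBR Green DNA fluorescence (ex 485, em 535 nm) after overnight lysis following 72 h culture at 37 °C, 0.3% parasitemia, 2.5% hematocrit. Values normalized against DMSO and 0.29 uM artemisinin controls, with plate-stack correction.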
# [7] = qHTS for Inhibitors of Plasmodium falciparum (7G8) proliferation (AID 504316); note: nearly all actives have a fitted effect of over 65% in size; note: potency is the fitted concentration of half-maximal effect; for activity change, negative = inhibition: series mostly up to about 6.7 µM
# Outline: as §1
# [8] = qHTS for Inhibitors of Plasmodium falciparum (HB3) proliferation (AID 504318); note: nearly all actives have a fitted effect of over 60% in size
# Outline: as §1
# [9] = qHTS for Inhibitors of Plasmodium falciparum (CP250) proliferation (AID 504320)
# Outline: as §1
# [10] = target: Atrial natriuretic peptide receptor 1 (Homo sapiens) (UniProt P16066); test: Natriuretic polypeptide receptor (hNpr1) antagonism - Pilot CMLD screen (AID 1347052; calls by dose curve;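 note: HEK293 cells with hNpr1 stimulated by hNppA peptide at 0.1 nM; cGMP level read as GloSensor luciferase luminescence after agonist stimulation; series mostly up to about 9.2 µM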)
# Atrial natriuretic peptide receptor 1 (Homo sapiens), sequence (P16066 whole entry, looked up): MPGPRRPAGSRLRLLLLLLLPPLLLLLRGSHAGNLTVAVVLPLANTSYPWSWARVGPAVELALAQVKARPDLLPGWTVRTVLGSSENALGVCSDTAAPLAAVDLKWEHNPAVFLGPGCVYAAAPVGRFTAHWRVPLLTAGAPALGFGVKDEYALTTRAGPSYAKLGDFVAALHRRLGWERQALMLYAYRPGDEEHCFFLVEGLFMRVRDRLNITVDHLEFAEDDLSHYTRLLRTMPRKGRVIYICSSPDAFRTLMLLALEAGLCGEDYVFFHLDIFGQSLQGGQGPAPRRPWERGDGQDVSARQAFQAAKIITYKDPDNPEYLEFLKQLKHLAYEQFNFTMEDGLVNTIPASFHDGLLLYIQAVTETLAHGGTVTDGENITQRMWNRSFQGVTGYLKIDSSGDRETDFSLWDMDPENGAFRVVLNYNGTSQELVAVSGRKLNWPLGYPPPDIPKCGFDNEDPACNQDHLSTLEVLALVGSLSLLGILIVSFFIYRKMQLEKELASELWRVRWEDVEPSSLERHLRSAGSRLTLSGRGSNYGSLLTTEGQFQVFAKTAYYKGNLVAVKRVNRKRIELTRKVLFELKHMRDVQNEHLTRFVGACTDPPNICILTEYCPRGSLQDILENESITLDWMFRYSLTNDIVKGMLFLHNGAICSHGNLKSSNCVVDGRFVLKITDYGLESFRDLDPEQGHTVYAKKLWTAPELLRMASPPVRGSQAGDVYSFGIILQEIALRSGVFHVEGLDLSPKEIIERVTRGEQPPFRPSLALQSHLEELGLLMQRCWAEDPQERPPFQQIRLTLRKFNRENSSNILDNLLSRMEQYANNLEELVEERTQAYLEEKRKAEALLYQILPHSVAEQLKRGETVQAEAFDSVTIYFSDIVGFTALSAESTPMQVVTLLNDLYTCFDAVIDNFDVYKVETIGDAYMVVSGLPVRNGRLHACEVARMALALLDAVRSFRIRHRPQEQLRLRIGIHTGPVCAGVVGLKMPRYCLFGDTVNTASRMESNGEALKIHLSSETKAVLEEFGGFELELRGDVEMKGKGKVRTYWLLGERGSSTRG
# Cytochrome P450 3A4 (Homo sapiens), sequence (P08684 whole entry, looked up): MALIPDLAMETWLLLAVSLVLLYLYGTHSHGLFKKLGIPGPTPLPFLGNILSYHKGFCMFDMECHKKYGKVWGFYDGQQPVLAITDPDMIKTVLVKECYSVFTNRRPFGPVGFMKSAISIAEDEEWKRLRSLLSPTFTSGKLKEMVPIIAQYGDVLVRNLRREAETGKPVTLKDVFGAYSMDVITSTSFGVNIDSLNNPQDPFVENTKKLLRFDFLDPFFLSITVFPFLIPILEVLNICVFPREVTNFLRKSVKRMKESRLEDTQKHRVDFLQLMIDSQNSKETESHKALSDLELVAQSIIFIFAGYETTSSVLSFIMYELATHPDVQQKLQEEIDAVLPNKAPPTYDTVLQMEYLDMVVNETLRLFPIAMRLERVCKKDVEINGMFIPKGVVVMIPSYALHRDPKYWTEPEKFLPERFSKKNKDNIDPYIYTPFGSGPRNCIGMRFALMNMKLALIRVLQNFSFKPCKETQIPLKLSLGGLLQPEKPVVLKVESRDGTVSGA
# Cytochrome P450 2C9 (Homo sapiens), sequence (P11712 whole entry, looked up): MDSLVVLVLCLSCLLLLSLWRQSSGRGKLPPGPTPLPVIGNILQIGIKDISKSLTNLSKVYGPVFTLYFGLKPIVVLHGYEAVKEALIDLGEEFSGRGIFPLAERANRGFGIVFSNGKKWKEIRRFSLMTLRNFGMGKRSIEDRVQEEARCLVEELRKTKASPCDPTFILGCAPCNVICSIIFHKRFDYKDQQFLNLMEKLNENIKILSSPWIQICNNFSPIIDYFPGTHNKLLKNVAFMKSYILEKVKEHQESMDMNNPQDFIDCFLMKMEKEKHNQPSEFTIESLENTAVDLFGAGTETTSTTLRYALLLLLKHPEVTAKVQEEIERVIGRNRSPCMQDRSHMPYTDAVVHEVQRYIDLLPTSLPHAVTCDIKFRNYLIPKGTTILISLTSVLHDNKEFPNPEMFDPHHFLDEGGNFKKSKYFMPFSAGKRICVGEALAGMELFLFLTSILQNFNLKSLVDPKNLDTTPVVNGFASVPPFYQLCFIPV
# Cytochrome P450 2C19 (Homo sapiens), sequence (P33261 whole entry, looked up): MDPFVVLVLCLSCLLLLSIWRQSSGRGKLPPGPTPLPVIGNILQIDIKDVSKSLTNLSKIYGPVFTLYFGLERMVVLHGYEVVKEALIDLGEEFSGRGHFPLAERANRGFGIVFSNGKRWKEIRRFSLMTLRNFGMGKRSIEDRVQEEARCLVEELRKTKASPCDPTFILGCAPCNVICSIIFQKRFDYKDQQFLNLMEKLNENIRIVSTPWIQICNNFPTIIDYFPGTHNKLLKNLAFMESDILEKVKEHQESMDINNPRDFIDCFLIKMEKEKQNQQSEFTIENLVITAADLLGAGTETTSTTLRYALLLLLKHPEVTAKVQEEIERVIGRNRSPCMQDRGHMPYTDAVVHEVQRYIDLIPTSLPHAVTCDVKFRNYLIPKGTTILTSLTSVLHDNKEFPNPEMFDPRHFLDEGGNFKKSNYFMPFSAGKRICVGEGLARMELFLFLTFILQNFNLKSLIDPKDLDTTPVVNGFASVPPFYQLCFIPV
# Cytochrome P450 2D6 (Homo sapiens), sequence (P10635 whole entry, looked up): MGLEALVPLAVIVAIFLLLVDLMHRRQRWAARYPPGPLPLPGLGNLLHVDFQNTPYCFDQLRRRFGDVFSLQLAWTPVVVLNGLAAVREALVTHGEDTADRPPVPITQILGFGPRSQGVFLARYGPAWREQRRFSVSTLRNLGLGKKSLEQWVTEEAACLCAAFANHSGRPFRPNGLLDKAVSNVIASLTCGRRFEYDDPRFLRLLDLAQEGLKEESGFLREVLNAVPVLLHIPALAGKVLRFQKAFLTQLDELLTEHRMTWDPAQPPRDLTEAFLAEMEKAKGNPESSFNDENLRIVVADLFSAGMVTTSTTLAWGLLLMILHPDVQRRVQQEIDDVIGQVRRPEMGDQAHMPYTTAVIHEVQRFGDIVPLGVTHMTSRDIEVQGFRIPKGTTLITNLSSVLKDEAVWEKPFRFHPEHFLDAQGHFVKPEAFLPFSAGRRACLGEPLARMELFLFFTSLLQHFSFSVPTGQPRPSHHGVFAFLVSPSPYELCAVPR
compound,measurement,setting,value
C=CCC1(O)C=CCC2C3C4C(OC(C)(C)C)C2C1C34 (stereo not given),"activity change, negative = inhibition",[1],-12.7% [at 11.4 µM]
same,"activity change, negative = inhibition",[2],-11.8% [at 11.4 µM]
same,"activity change, negative = inhibition",[3],-4.54% [at 11.4 µM]
same,"activity, negative = inhibition",[4],-32.4% [at 11.4 µM]
same,Potency,[5],inactive
same,Potency,[6],inactive
same,Potency,[7],inactive
same,Potency,[8],inactive
same,Potency,[9],inactive
same,Potency,[10],inactive
COc1ccc(-c2nc(-c3ccccc3)oc2Nc2ccccc2C)cc1,Potency,[5],inactive
same,Potency,[6],inactive
same,Potency,[7],inactive
same,Potency,[9],inactive
same,Potency,[10],inactive
C=CCN1C=C2C(=O)C(C)(OC(=O)c3ccco3)C(=O)C(C=C)=C2C=C1C1CC1 (stereo not given),"activity, negative = inhibition",[5],2.08% [at 1.12 µM]
same,Potency,[6],inactive
same,Potency,[7],inactive
same,Potency,[9],inactive
same,Potency,[10],inactive
COC1=CC2C(=O)C(C(c3ccccc3)C2C)C1(C)O (stereo not given),Potency,[5],inactive
same,Potency,[6],inactive
same,Potency,[7],inactive
same,Potency,[9],inactive
same,Potency,[10],inactive
CCOC(=O)[C@@]1([C@@H](NC(=O)OC)c2ccco2)CCCC1=O,Potency,[5],inactive
same,Potency,[6],inactive
same,Potency,[7],inactive
same,Potency,[9],inactive
same,Potency,[10],inactive
COc1ccc(-c2nc3c(c4c2C[C@H](c2ccccc2)OC4)CN(C(=O)c2cccnc2)CC3)c(C)c1,"activity, negative = inhibition",[5],2.56% [at 1.12 µM]
same,Potency,[6],inactive
same,Potency,[7],1.51 µM (active) and 1.69 µM (active)
same,Potency,[9],inactive
same,Potency,[10],inactive
CC1(OC(=O)C2CCCC2)C(=O)C=C2C=C(c3ccsc3)N(Cc3ccc4c(c3)OCO4)C=C2C1=O (stereo not given),"activity, negative = inhibition",[5],-6.6% [at 1.12 µM]
same,Potency,[6],inactive
same,Potency,[7],inactive
same,Potency,[9],inactive
same,Potency,[10],inactive
CCN1C(=NCC(C)C)N[C@@H](CCc2ccccc2)[C@H](C(=O)OC)[C@H]1C,Potency,[5],inactive
same,Potency,[6],inactive
same,Potency,[7],inactive
same,Potency,[9],inactive
same,Potency,[10],inactive
CCCCC1=CC2=C(c3ccco3)C(=O)C(C)(OC(=O)c3ccc(OC)cc3)C(=O)C2=CN1C1CCCCC1 (stereo not given),Potency,[5],inactive
same,Potency,[6],inactive
same,Potency,[7],inactive
same,Potency,[9],inactive
same,Potency,[10],inactive
O=P1(O)Oc2c(-c3ccccc3)cc3ccccc3c2-c2c(c(-c3ccccc3)cc3ccccc23)O1,Potency,[5],inactive
same,Potency,[6],inactive
same,Potency,[7],inactive
same,Potency,[9],inactive
same,Potency,[10],inactive
CCCCC1=CC2=C(c3ccco3)C(=O)C(C)(OC(=O)c3ccc(OC)cc3)C(=O)C2=CN1CCc1ccccn1 (stereo not given),Potency,[5],inactive
same,Potency,[6],inactive
same,Potency,[7],inactive
same,Potency,[9],inactive
same,Potency,[10],inactive
COC1=CC2C(=O)C(C1=O)[C@H](c1ccccc1)[C@H]2C (stereo not given in full),Potency,[5],inactive
same,Potency,[6],inactive
same,Potency,[7],inactive
same,Potency,[9],inactive
same,Potency,[10],inactive
